23 compounds from PubChem BioAssay (NCATS) can be followed below.

Unmarked numbers belong to inactive results. Inconclusive results are not listed. The source made the active and inactive calls. Unless noted, calls follow the shape of the dose curve; as a rule, active = well fitted curve in the direction sought with a large enough effect; inconclusive = small, poorly fitted or top-dose-only effect, or another doubt; inactive = no such curve, though single readings can be large; an effect the other way counts as inactive or inconclusive.

Test [1] addresses Protein phosphatase 1D (Homo sapiens) (UniProt O15297). The experiment in a line: RapidFire Mass Spectrometry qHTS Assay for Modulators of WT P53-Induced Phosphatase 1 (WIP1) (AID 1347424). Also: potency is read from the fitted curve at half-maximal effect. The method in brief: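 RapidFire MS readout of dephosphorylated VEPPL-S-QETFS product, with 1 uM isotope-labelled peptide standard. Reaction: 10 nM WIP1, 2 uM phosphopeptide substrate, 5 min, room temperature, after 1 h compound preincubation; stopped with 0.5% formic acid.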
In general terms: qHTS replaces the single test concentration by a dilution series.

Test [2] shares this target. The experiment in a line: Rhodamine-PBP qHTS Assay for Modulators of WT P53-Induced Phosphatase 1 (WIP1) (AID 1347425). Also: % of control where 0% means no effect. The method in brief: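 5 nM WIP1 + 10 uM Rh-PBP, 50 mM Tris pH 7.5, 30 mM MgCl2, 1 mM TCEP, 0.1 mM EGTA, BSA; cpds pinned, 1 hr RT; + 10 uM phosphopeptide; fluorescence 1-min reads x 11 min; delta = f1 - f0.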
Test [3] is described as follows: Primary qHTS for inhibitors of SARS-S pseudo-typed particle cell entry (AID 1479145; calls by dose curve; also: nearly all actives have a fitted effect of over 45% in size).
Test [4] is described as follows: Primary qHTS for Huh7 cytotoxicity: counterscreen for inhibitors of MERS-S pseudotyped particle cell entry (AID 1479147; calls by dose curve).
Test [5] is described as follows: Primary qHTS for inhibitors of MERS-S pseudo-typed particle cell entry (AID 1479149; calls by dose curve; also: nearly all actives have a fitted effect of over 60% in size).
A short description of test [6]: Primary qHTS for Vero E6 cytotoxicity: counterscreen for inhibitors of SARS-S pseudo-typed particle cell entry (AID 1479150; calls by dose curve).
Test [7] can be described thus: Primary qHTS for inhibitors of La Crosse Virus (LACV) - induced cell death in SH-SY5Y cells (AID 1508616).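 Also: top concentration of the series differs between compounds; 0% = infected DMSO wells and 100% = uninfected DMSO wells; higher means more rescue of cells from virus-induced death.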 The method in brief:
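Rescue of virus-induced death was read as ATPLite luminescence after 6 days at 37C, scaled between DMSO wells with LACV and without virus. Cells were SH-SY5Y, 6000/well, infected at 0.01 MOI after compound addition.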

The target in test [8] is Calcium and integrin-binding protein 1 (Homo sapiens) (UniProt Q99828). The experiment in a line: Primary qHTS for Identification of Calcium Integrin Binding Protein 1 (CIB1) Competitor (AID 1508620).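 Also: GST tagged CIB1 binding a fluorescein labelled alphaIIb integrin peptide tracer; top concentration of the series differs between compounds; % is scaled to controls: 0 for no effect and ±100 for the full control effect.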 Summed up:
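Fluorescence polarization competition: GST-tagged CIB1 (1 uM final) preincubated with compound 15 min at room temperature, then FITC-labelled alphaIIb peptide (100 nM final) added. After 15 min at room temperature, polarization read at Ex 480/Em 540.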

The nature of test [9]: A High-Content qHTS Against Drug Library for the Identification of Small Molecules that Inhibit DYT1 Early Onset Primary Dystonia-Associated Cell Pathology (AID 1645839; calls by dose curve; also: series mostly up to about 46 µM). The method in brief: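 Cells were seeded and left for 24 h, then dosed with compound alongside tetracycline induction of mutant EGFP-TorsinA. They were incubated for 48 h, fixed in 4% paraformaldehyde, permeabilized and imaged for mislocalization (%pathology) and cell count.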

The target in test [10] is Cytochrome P450 2D6 (Homo sapiens) (UniProt P10635). The experiment in a line: Cytochrome P450 family 2 subfamily D member 6 (CYP2D6) small molecule antagonists: luciferase biochemical (cell-free) qHTS assay (AID 1645840; active = well fitted curve in the direction sought with a large enough effect in the repeat runs; an effect the other way counts as inactive or inconclusive; also: nearly all actives have a fitted effect of over 55% in size; also: potency is read from the fitted curve at half-maximal effect). Summed up: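 P450-Glo CYP2D6 system: proluciferin substrate converted by enzyme to luciferin, read by luminescence proportional to activity. Enzyme-substrate mix with compound 10 min at room temperature, then NADPH regeneration 1 h before detection reagent.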
Chain of Cytochrome P450 2D6 (Homo sapiens) (P10635 whole entry, looked up): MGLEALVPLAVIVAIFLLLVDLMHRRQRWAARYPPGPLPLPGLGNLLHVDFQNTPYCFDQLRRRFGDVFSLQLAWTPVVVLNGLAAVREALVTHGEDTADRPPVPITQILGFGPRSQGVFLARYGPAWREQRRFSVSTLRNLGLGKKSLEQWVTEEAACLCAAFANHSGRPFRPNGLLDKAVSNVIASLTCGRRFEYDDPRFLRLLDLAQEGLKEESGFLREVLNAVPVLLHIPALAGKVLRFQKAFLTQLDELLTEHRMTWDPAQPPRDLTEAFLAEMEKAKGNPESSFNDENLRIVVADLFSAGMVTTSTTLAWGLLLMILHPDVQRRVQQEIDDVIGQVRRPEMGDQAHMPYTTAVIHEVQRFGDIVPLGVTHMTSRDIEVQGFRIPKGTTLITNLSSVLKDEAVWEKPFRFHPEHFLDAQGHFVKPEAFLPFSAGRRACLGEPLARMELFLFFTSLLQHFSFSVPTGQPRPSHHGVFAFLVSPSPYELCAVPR

Test [11] can be described thus: Primary qHTS for small molecule stabilizers of the endoplasmic reticulum resident proteome: Secreted ER Calcium Modulated Protein (SERCaMP) assay (AID 1508630). Also: % is scaled to controls: 0 for no effect and ±100 for the full control effect. The method in brief: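 The SH-SY5Y reporter protocol was run at 3 concentrations up to 38.3 uM (primary) or 11 concentrations (follow-up): 16 h compound, 100 nM thapsigargin for 4 h, then extracellular luciferase luminescence.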

The nature of test [12]: Validation qHTS assay for inhibitors of Activation Induced Cytidine Deaminase (AID): UDG Counterscreen signal (AID 1347427). Also: 0% is about no effect. The method in brief:
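Fluorescence at 560 nm excitation, 665 nm emission reports UDG signal after 250 mM NaOH (2x) addition and 30 min. Enzymes (AID 1 uM, UDG 2 U/mL, at 4/3x) preincubated 10 min with compound, then 4 h with 4x 250 nM DJC20/DJC23 substrate at room temperature.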

Test [13] has as its target Single-stranded DNA cytosine deaminase (Homo sapiens) (UniProt Q9GZX7). The experiment in a line: Validation qHTS assay for inhibitors of Activation Induced Cytidine Deaminase (AID): AID signal (AID 1347429). Also: % is scaled to controls: 0 for no effect and ±100 for the full control effect. The method in brief:
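Compounds (final up to 114 uM) preincubated with AID plus UDG; 250 nM DJC20/DJC23 substrate mix (4x stock) added, 4 hr at room temperature, then NaOH, 30 min. Read 1 fluorescence at 540 nm excitation, 590 nm emission.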

The target in test [14] is Calcium and integrin-binding protein 1 (Homo sapiens) (UniProt Q99828). The experiment in a line: Validation qHTS for Identification of Calcium Integrin Binding protein 1 (CIB1) Competitor (AID 1508618). Also: % is scaled to controls: 0 for no effect and ±100 for the full control effect. The method in brief:
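Displacement of FITC-alphaIIb peptide (100 nM) from CIB1-GST (1 uM) is monitored by polarization in quantitative HTS format; buffer carries 5 mM CaCl2 and 125 mM NaCl at pH 7.4, incubations are at room temperature.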

A short description of test [15]: Counterscreen qHTS for small molecule stabilizers of the endoplasmic reticulum resident proteome: GLuc-NoTag assay (AID 1508627).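 Also: series mostly up to about 76 µM; 0% = thapsigargin alone and -100% = DMSO vehicle control.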 Summed up: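 Counterscreen line: SH-SY5Y-GLuc-NoTag. Seed, 5 h; compound, 19 h; thapsigargin 100 nM, 4 h; 37C/5% CO2. Readout: secreted GLuc luminescence, coelenterazine 0.07x final, no lysis.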
A short description of test [16]: Confirmatory qHTS for small molecule stabilizers of the endoplasmic reticulum resident proteome: Secreted ER Calcium Modulated Protein (SERCaMP) assay (AID 1508628). Also: series mostly up to about 76 µM; % is scaled to controls: 0 for no effect and ±100 for the full control effect; nearly all actives have a fitted effect of over 40% in size. The method in brief:
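Reporter secretion upon ER calcium depletion (100 nM thapsigargin, 4 h, 37C) is measured as medium luminescence with coelenterazine, after 16 h compound pretreatment of SH-SY5Y-GLuc-SERCaMP cells; primary at three concentrations up to 38.3 uM, follow-up at 11 (up to 76.6 uM).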

Test [17] can be described thus: Cell Viability qHTS for small molecule stabilizers of the endoplasmic reticulum resident proteome (AID 1508629). The conditions noted are these: cell viability counter-screen, 100 nM thapsigargin for final 4 h.

Chain of Calcium and integrin-binding protein 1 (Homo sapiens) (Q99828 whole entry, looked up): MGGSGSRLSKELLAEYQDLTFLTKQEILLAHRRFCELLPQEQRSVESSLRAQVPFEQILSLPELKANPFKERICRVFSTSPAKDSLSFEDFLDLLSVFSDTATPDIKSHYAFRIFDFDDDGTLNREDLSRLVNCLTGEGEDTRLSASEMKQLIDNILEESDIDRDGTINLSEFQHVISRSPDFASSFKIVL
Chain of Protein phosphatase 1D (Homo sapiens) (O15297 whole entry, looked up): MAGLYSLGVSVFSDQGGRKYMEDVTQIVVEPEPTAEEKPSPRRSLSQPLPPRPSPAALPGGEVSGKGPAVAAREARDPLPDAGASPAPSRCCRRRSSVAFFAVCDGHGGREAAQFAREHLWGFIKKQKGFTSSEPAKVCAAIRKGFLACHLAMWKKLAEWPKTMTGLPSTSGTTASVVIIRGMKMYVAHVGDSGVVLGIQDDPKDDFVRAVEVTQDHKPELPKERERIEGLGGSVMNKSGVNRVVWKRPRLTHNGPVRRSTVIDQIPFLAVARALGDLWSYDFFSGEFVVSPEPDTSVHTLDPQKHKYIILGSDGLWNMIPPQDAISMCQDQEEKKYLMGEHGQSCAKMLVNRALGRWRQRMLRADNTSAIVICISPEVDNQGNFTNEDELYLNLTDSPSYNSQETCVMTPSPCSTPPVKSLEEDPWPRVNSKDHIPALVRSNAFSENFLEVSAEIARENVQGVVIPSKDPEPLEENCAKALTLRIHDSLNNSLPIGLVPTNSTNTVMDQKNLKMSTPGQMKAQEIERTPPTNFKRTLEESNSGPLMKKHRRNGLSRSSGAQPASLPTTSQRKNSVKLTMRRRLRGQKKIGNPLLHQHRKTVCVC
Chain of Single-stranded DNA cytosine deaminase (Homo sapiens) (Q9GZX7 whole entry, looked up): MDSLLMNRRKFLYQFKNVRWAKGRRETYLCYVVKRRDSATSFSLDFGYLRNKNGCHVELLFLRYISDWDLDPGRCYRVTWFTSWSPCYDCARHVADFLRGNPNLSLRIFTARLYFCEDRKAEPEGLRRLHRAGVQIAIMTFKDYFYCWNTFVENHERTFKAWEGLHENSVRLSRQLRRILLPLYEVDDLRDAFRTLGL

Turning to `Cc1nnc2n1-c1sc(CCC(=O)N3CCOCC3)cc1C(c1ccccc1Cl)=NC2`, the Potency result in test [1], in test [3], in [4], in test [5], in test [6] and in test [8] was “inactive” throughout. In test [10], the Potency result is “inactive”. The outcome in test [2], in [7] and in test [9] was inactive.
As to `C[C@H](N)[C@H](O)c1ccc(O)c(O)c1`, the Potency in test [1] was 2 µM (active). In addition, the outcome in test [2], in test [7] and in [9] was inactive. The Potency result in test [3], in test [4], in test [5], in [6] and in test [8] was “inactive” each time.
As to `COP(=O)(OC)OC=C(Cl)Cl`, the Potency entry in [1], in test [3], in [4], in [5], in test [6] and in [8] was “inactive” throughout. For the same compound, the Potency entry in test [10] is “inactive”. The compound was classed as inactive in test [2], in [7] and in [9].
With `C[N+]1(C)[C@@H]2CC[C@H]1CC(OC(=O)C(CO)c1ccccc1)C2` (some centres undefined), the Potency result in test [1], in test [3], in test [4], in test [5], in test [6] and in [8] was “inactive” in each case. Moreover, the Potency entry in [10] is “inactive”. The compound was called inactive in test [2], in test [7] and in [9].
Turning to `N#Cc1nn(-c2c(Cl)cc(C(F)(F)F)cc2Cl)c(N)c1S(=O)C(F)(F)F` (centres undefined), the Potency result in test [1], in test [3], in test [4], in [6] and in [8] was “inactive” each time. Besides, the compound was called inactive in test [2], in [7], in test [11] and in test [9]. Moreover, the Potency in test [10] is 3.89 µM (active).
For `CCC1(c2cccc(O)c2)CCCCN(C)C1` (centres undefined), the Potency entry in test [1], in test [3], in [4], in test [5], in test [6] and in [8] was “inactive” each time. For the same compound, in test [2], the compound was classed as inactive. Moreover, the Potency in test [10] was 13.8 µM (active).
Take `COP(=S)(OC)Oc1ccc(S(N)(=O)=O)cc1`: the Potency result in [1], in test [3], in [4], in test [5], in test [6] and in test [8] was “inactive” in each case. Besides, the compound was called inactive in [2], in test [7] and in test [9].
Turning to `CCCCCCCCC(=O)NCc1ccc(O)c(OC)c1`, the Potency entry in test [1], in test [3], in test [4], in test [5], in test [6] and in test [8] was “inactive” each time. For the same compound, the compound was classed as inactive in test [2], in test [7] and in [9]. The Potency in test [10] is 13.8 µM (active).
Take `C=CCN1CC[C@]23CCCC[C@H]2[C@H]1Cc1ccc(O)cc13`: the Potency result in test [1], in test [3], in [4], in test [6] and in test [8] was “inactive” in each case. For the same compound, the result in test [2], in test [7], in [11] and in [9] was inactive.
Take `COP(=O)(OC)C(O)C(Cl)(Cl)Cl` (centres undefined): the Potency entry in [1], in test [3], in test [4], in test [5], in test [6] and in test [8] was “inactive” in each case. The call in test [2], in test [7], in test [11] and in test [9] was inactive.
As to `COC(=O)C1=CCCN(C)C1`, the Potency result in test [1] and in test [8] was “inactive” throughout. Besides, the compound was called inactive in test [2], in [12], in [13], in test [7], in test [14] and in [11]. The result in test [9] was inactive.
`C[C@]12CC[C@H](O)CC1=CC[C@@H]1[C@@H]2CC[C@]2(C)C(=O)CC[C@@H]12`: the Potency entry in test [1], in test [3], in test [4], in [5], in test [6] and in [8] was “inactive” in each case. Further, the call in test [2], in [7], in test [11] and in [9] was inactive.
With `CC1COC2(c3ccccc3Cl)c3cc(Cl)ccc3NC(=O)CN12` (centres undefined), the Potency entry in [1], in [3], in test [4], in [5], in test [6] and in [8] was “inactive” each time. Also, the compound was classed as inactive in [2] and in test [7].
With `CNC(=O)Oc1cccc2ccccc12`, the Potency result in test [1], in test [3], in test [4], in test [5], in [6] and in test [8] was “inactive” throughout. For the same compound, the call in test [2], in test [7] and in test [9] was inactive.
Take `NC(=O)OCCCc1ccccc1`: the Potency result in test [1], in test [3], in test [4], in [5], in test [6] and in test [8] was “inactive” throughout. The Potency result in test [15], in [16] and in test [10] was “inactive” each time. The compound was classed as inactive in test [2], in test [7] and in [9]. In test [17], the max response was 1.15%.
On to `Cc1cccc(Cc2cnc[nH]2)c1C`, for which the Potency entry in test [1], in test [3], in [4], in test [5], in test [6] and in test [8] was “inactive” each time. For the same compound, the compound was called inactive in test [2], in [7] and in test [9].
Consider `O=C(NC(=O)c1c(F)cccc1F)Nc1cc(Cl)c(OC(F)(F)C(F)C(F)(F)F)cc1Cl` (centres undefined), for which the Potency result in test [1], in test [4], in [6], in test [8] and in test [10] was “inactive” in each case. For the same compound, the compound was called inactive in [2], in test [7] and in test [9].
`COc1cc(CC(C)N)c(OC)cc1Br` (centres undefined): the Potency result in test [1] and in [8] was “inactive” each time. The compound was called inactive in test [2], in [7] and in test [11].
On to `CCN(CC)Cc1nccn1-c1ccc([N+](=O)[O-])cc1C(=O)c1ccccc1Cl`, for which the Potency result in test [1], in test [4], in test [5], in test [6] and in [8] was “inactive” throughout. Also, the outcome in test [2], in test [7] and in [9] was inactive.
In the case of `c1ccc2c(c1)Sc1ccccc1N2CC1CN2CCC1CC2` (centres undefined), the Potency result in test [1], in [6] and in [8] was “inactive” each time. The result in [2] and in [11] was inactive. Also, the Potency in test [10] is 0.123 µM (active).
For `CCC(=O)OC1(c2ccccc2)CCN(C)CC1`, the Potency result in test [1], in [8] and in test [15] was “inactive” throughout. Also, the result in test [2], in [7] and in [9] was inactive. For the same compound, the Potency in test [10] was 37.5 µM (active).
For `C[C@@H]1CN(C2CCC(C#N)(c3ccc(F)cc3)CC2)CC[C@]1(C(=O)O)c1ccccc1` (some centres undefined), the Potency entry in test [1], in [4], in test [5], in test [6] and in test [8] was “inactive” throughout. The call in test [2], in test [7] and in test [9] was inactive. The Potency in [10] was 0.049 µM (active).
Take `C=CCOC(Cn1ccnc1)c1ccc(Cl)cc1Cl` (centres undefined): the Potency result in test [1], in test [4], in test [6] and in test [8] was “inactive” in each case. The compound was called inactive in test [2], in test [7] and in test [11]. Moreover, the Potency in test [10] is 2.88 µM (active).
